In PubChem BioAssay AID1159580 (chemical genetic matrix, 2015):
Screen size: about 5,500 compounds; about 2,000 (36%) were called active. Inconclusive results (about 18%) are left out. This is one part of the list. Unmarked numbers belong to inactive results. No stated cut-off is given here; in the data, active means normalized growth mostly below about 0.91 (no sharp cut-off); inconclusive means no clear call, values can overlap the other calls; inactive means mostly above about 0.92.

Test: chemical genetic growth profiling, strain panel (AID 1159580);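 further: tested at 20 µM; growth read once vehicle control cultures reached saturation at 30 °C; 1 = growth at the plate median or of vehicle wells; lower values mean less growth of the strain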
Details: growth OD

SMILES: COC(=O)[C@@]1(C)CCC[C@]2(C)c3ccc(O)c(C(C)C)c3CCC12 (stereo partly specified)
- normalized growth (S. cerevisiae deletion strains, locus YJR066W, strain TOR1, hits give low values): 0.689 (active)
- normalized growth (S. cerevisiae deletion strains, locus YKL009W, strain mrt4, hits give low values): 0.859 (active)
- normalized growth (S. cerevisiae deletion strains, locus YKL068W, hits give low values): 0.979
- normalized growth (S. cerevisiae deletion strains, locus YKL085W, strain MDH1 (second series), hits give low values): 0.522 (active)
- normalized growth (S. cerevisiae deletion strains, locus YKL085W, strain MDH1, hits give low values): 0.522 (active)
- normalized growth (S. cerevisiae deletion strains, locus YKL160W, strain elf1, hits give low values): 0.881 (active)
- normalized growth (S. cerevisiae deletion strains, locus YKR001C, strain vps1, hits give low values): 0.231 (active)
- normalized growth (S. cerevisiae deletion strains, locus YKR026C, strain gcn3, hits give low values): 0.978
- normalized growth (S. cerevisiae deletion strains, locus YKR091W, strain srl3, hits give low values): 0.976
- normalized growth (S. cerevisiae deletion strains, locus YLL001W, strain dnm1, hits give low values): 0.937
- normalized growth (S. cerevisiae deletion strains, locus YLL026W, hits give low values): 0.843 (active)
- normalized growth (S. cerevisiae deletion strains, locus YLL041C, strain sdh2, hits give low values): 0.965
- normalized growth (S. cerevisiae deletion strains, locus YLR027C, strain aat2, hits give low values): 0.354 (active)
- normalized growth (S. cerevisiae deletion strains, locus YLR039C, strain RIC1, hits give low values): 0.245 (active)
- normalized growth (S. cerevisiae deletion strains, locus YLR058C, strain SHM2, hits give low values): 0.661 (active)
- normalized growth (S. cerevisiae deletion strains, locus YLR102C, strain apc9, hits give low values): 0.95
- normalized growth (S. cerevisiae deletion strains, locus YLR113W, strain HOG1, hits give low values): 0.284 (active)
- normalized growth (S. cerevisiae deletion strains, locus YLR221C, strain rsa3, hits give low values): 0.619 (active)
- normalized growth (S. cerevisiae deletion strains, locus YLR258W, strain gsy2, hits give low values): 0.786 (active)
- normalized growth (S. cerevisiae deletion strains, locus YLR262C, strain YPT6 (second series), hits give low values): 0.208 (active)
- normalized growth (S. cerevisiae deletion strains, locus YLR268W, strain sec22, hits give low values): 0.85 (active)
- normalized growth (S. cerevisiae deletion strains, locus YLR320W, strain mms22, hits give low values): 0.695 (active)
- normalized growth (S. cerevisiae deletion strains, locus YLR330W, strain CHS5, hits give low values): 0.662 (active)
- normalized growth (S. cerevisiae deletion strains, locus YLR342W, strain FKS1 (second series), hits give low values): 0.42 (active)
- normalized growth (S. cerevisiae deletion strains, locus YLR342W, strain FKS1, hits give low values): 0.596 (active)
- normalized growth (S. cerevisiae deletion strains, locus YLR357W, strain rsc2, hits give low values): 1
- normalized growth (S. cerevisiae deletion strains, locus YLR370C, strain arc18, hits give low values): 1.01
- normalized growth (S. cerevisiae deletion strains, locus YLR371W, strain rom2, hits give low values): 0.444 (active)
- normalized growth (S. cerevisiae deletion strains, locus YLR384C, strain iki3, hits give low values): 0.998
- normalized growth (S. cerevisiae deletion strains, locus YLR418C, strain cdc73, hits give low values): 0.297 (active)
- normalized growth (S. cerevisiae deletion strains, locus YML016C, strain PPZ1, hits give low values): 0.889 (active)
- normalized growth (S. cerevisiae deletion strains, locus YML032C, strain rad52, hits give low values): 0.732 (active)
- normalized growth (S. cerevisiae deletion strains, locus YML120C, strain ndi1, hits give low values): 0.222 (active)
- normalized growth (S. cerevisiae deletion strains, locus YML124C, strain tub3, hits give low values): 0.922 (active)
- normalized growth (S. cerevisiae deletion strains, locus YMR058W, strain fet3, hits give low values): 0.919
- normalized growth (S. cerevisiae deletion strains, locus YMR078C, strain ctf18, hits give low values): 0.96
- normalized growth (S. cerevisiae deletion strains, locus YMR125W, strain sto1, hits give low values): 0.959
- normalized growth (S. cerevisiae deletion strains, locus YMR129W, hits give low values): 0.96
- normalized growth (S. cerevisiae deletion strains, locus YMR205C, strain PFK2, hits give low values): 0.649 (active)
- normalized growth (S. cerevisiae deletion strains, locus YMR223W, strain ubp8, hits give low values): 0.828 (active)
- normalized growth (S. cerevisiae deletion strains, locus YMR231W, strain pep5, hits give low values): 0.996
- normalized growth (S. cerevisiae deletion strains, locus YMR263W, strain SAP30, hits give low values): 0.657 (active)
- normalized growth (S. cerevisiae deletion strains, locus YMR307W, strain GAS1, hits give low values): 0.509 (active)
- normalized growth (S. cerevisiae deletion strains, locus YNL067W, strain RPL9B, hits give low values): 0.903
- normalized growth (S. cerevisiae deletion strains, locus YNL071W, strain lat1, hits give low values): 0.684 (active)
- normalized growth (S. cerevisiae deletion strains, locus YNL153C, strain GIM3, hits give low values): 0.788 (active)
- normalized growth (S. cerevisiae deletion strains, locus YNL183C, strain NPR1, hits give low values): 0.715 (active)
- normalized growth (S. cerevisiae deletion strains, locus YNL209W, strain ssb2, hits give low values): 0.856 (active)
- normalized growth (S. cerevisiae deletion strains, locus YNL233W, strain BNI4, hits give low values): 0.563 (active)
- normalized growth (S. cerevisiae deletion strains, locus YNL248C, strain rpa49, hits give low values): 0.916
- normalized growth (S. cerevisiae deletion strains, locus YNL250W, strain rad50, hits give low values): 0.934
- normalized growth (S. cerevisiae deletion strains, locus YNL271C, strain bni1, hits give low values): 0.971
- normalized growth (S. cerevisiae deletion strains, locus YNL298W, strain CLA4, hits give low values): 0.883 (active)
- normalized growth (S. cerevisiae deletion strains, locus YNL307C, strain MCK1, hits give low values): 0.502 (active)
- normalized growth (S. cerevisiae deletion strains, locus YNL322C, strain KRE1 (second series), hits give low values): 0.985
- normalized growth (S. cerevisiae deletion strains, locus YNR049C, strain mso1, hits give low values): 0.964
- normalized growth (S. cerevisiae deletion strains, locus YNR052C, strain pop2, hits give low values): 0.629 (active)
- normalized growth (S. cerevisiae deletion strains, locus YOL012C, strain htz1): 0.967
- normalized growth (S. cerevisiae deletion strains, locus YOL147C, strain pex11, hits give low values): 0.681 (active)
- normalized growth (S. cerevisiae deletion strains, locus YOR001W, strain rrp6, hits give low values): 0.636 (active)
- normalized growth (S. cerevisiae deletion strains, locus YOR061W, strain CKA2, hits give low values): 0.859 (active)
- normalized growth (S. cerevisiae deletion strains, locus YOR069W, strain VPS5, hits give low values): 0.854 (active)
- normalized growth (S. cerevisiae deletion strains, locus YOR070C, strain gyp1, hits give low values): 0.693 (active)
- normalized growth (S. cerevisiae deletion strains, locus YOR080W, strain dia2, hits give low values): 0.715 (active)
- normalized growth (S. cerevisiae deletion strains, locus YOR083W, strain WHI5, hits give low values): 0.835 (active)
- normalized growth (S. cerevisiae deletion strains, locus YOR106W, strain vam3, hits give low values): 0.373 (active)
- normalized growth (S. cerevisiae deletion strains, locus YOR136W, strain idh2, hits give low values): 0.929
- normalized growth (S. cerevisiae deletion strains, locus YOR144C, strain elg1, hits give low values): 0.711 (active)
- normalized growth (S. cerevisiae deletion strains, locus YOR184W, strain ser1, hits give low values): 0.355 (active)
- normalized growth (S. cerevisiae deletion strains, locus YOR231W, strain MKK1, hits give low values): 0.575 (active)
- normalized growth (S. cerevisiae deletion strains, locus YOR265W, strain rbl2, hits give low values): 0.741 (active)
- normalized growth (S. cerevisiae deletion strains, locus YOR270C, strain vph1, hits give low values): 0.612 (active)
- normalized growth (S. cerevisiae deletion strains, locus YOR290C, strain snf2, hits give low values): 0.776 (active)
- normalized growth (S. cerevisiae deletion strains, locus YOR316C, strain cot1, hits give low values): 0.984
- normalized growth (S. cerevisiae deletion strains, locus YPL051W, strain arl3, hits give low values): 0.539 (active)
- normalized growth (S. cerevisiae deletion strains, locus YPL055C, strain LGE1, hits give low values): 0.403 (active)
- normalized growth (S. cerevisiae deletion strains, locus YPL078C, strain atp4, hits give low values): 0.924
- normalized growth (S. cerevisiae deletion strains, locus YPL106C, strain sse1, hits give low values): 0.505 (active)
- normalized growth (S. cerevisiae deletion strains, locus YPL240C, strain hsp82, hits give low values): 0.697 (active)
- normalized growth (S. cerevisiae deletion strains, locus YPL256C, strain CLN2, hits give low values): 0.682 (active)
- normalized growth (S. cerevisiae deletion strains, locus YPR119W, strain clb2, hits give low values): 0.799 (active)
- normalized growth (S. cerevisiae deletion strains, locus YPR141C, strain kar3, hits give low values): 0.987
- normalized growth (S. cerevisiae deletion strains, locus YPR163C, strain tif3, hits give low values): 0.817 (active)
- normalized growth (S. cerevisiae deletion strains, locus YPR167C, strain met16, hits give low values): 0.773 (active)
- normalized growth (S. cerevisiae deletion strains, strain wtn01, hits give low values): 0.812 (active)
- normalized growth (S. cerevisiae strains, strain wild type, hits give low values): 0.458 (active)
